Results taken from the supplement of paper PMC9694430.
Structures can show the parent of a compound that is named as a salt.

tested on: LOC_OS05G43570-cb004; assay: thermal shift delta Tm vs DMSO control; higher = stronger stabilization (binding); details: 12.5 µM; protein concentration 2 µM
How it was run: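 The melting temperature shift given here is a triplicate mean, measured against protein that received only DMSO. Melting temperatures came from Boltzmann fits of differential scanning fluorimetry data on E. coli-expressed, purified rice kinase domain constructs. Each 19.5 μl well contained 2 μM kinase, 100 mM potassium phosphate pH 7.5, 150 mM NaCl, 10% glycerol, 5 × SYPRO Orange and compound in DMSO. Plates were scanned from 25°C to 95°C at 0.05°C/s.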

Row | Compound | thermal shift delta Tm [°C]
1 | CCn1c(=O)c(-c2ccc(-c3cncs3)cc2Cl)cc2cnc(Nc3ccc(N4CCN(C)CC4)cc3)nc21 | 0.24
2 | CNC(=O)c1cccc(-c2ccc3c(N4CCOC[C@@H]4C)nc(N4CCOC[C@@H]4C)nc3n2)c1 [Vistusertib (AZD2014)] | 0.5
3 | CC(C)S(=O)(=O)c1ccc2nccc(Nc3ccc4scnc4c3)c2c1 | 0.38
4 | Cn1cc(-c2ccc3ncc(Cc4ccc5ncccc5c4)n3n2)cn1 | 0.16
5 | N#Cc1ccc2ncnc(NCCc3ccccc3)c2c1 [Senexin A] | 0.23
6 | O=C1NC(=O)/C(=C/c2ccc3nccc(-c4ccncc4)c3c2)S1 | 0.36
7 | Cn1cnc2c(F)c(Nc3ccc(Br)cc3F)c(C(=O)NOCCO)cc21 | 0.51
8 | Cc1cc(Nc2ncc(Cl)c(Nc3ccccc3S(=O)(=O)C(C)C)n2)c(OC(C)C)cc1C1CCNCC1 [Ceritinib (LDK378)] | 0.27
9 | Cc1nc2ccc(-n3ncc(C(=O)c4cc5ccccc5[nH]4)c3N)cc2[nH]1 | 0.2
10 | C=C[C@@](C)(/C=C/c1ccc(O)cc1)CCC=C(C)C [Bakuchiol] | 0.47
11 | C=CC(=O)Nc1cccc(Nc2nc(Nc3ccc(N4CCN(C(C)=O)CC4)cc3OC)ncc2C(F)(F)F)c1 [Rociletinib (CO-1686, AVL-301)] | 0.4
12 | CCCS(=O)(=O)Nc1ccc(F)c(C(=O)c2c[nH]c3ncc(-c4ccc(Cl)cc4)cc23)c1F [Vemurafenib (PLX4032, RG7204)] | 1.69
13 | COc1cc(OC)c(C=C2C(=O)Nc3ccccc32)c(OC)c1 | -0.11
14 | CCN(CC)CCCC(C)Nc1nc(C)cc(Nc2ccc3nc(C)cc(N)c3c2)n1 (centres undefined) | 0.55
15 | CN1CC(O)C2=C/C(=N/NC(N)=O)C(=O)C=C21 (centres undefined) [Carbazochrome] | 0.35
16 | Cc1cc(Nc2cc(N3CCN(C)CC3)nc(/C=C/c3ccccc3)n2)n[nH]1 | 0.82
17 | Cc1ccc(NC(=O)Nc2cc(C(F)(F)F)ccc2F)cc1Nc1ccc2c(c1)NC(=O)/C2=C\c1ccc[nH]1 | 1.98

Row | Compound | thermal shift delta Tm [°C]
18 | CO[C@H]1C[C@@H]2CC[C@@H](C)[C@@](O)(O2)C(=O)C(=O)N2CCCC[C@H]2C(=O)O[C@H]([C@H](C)C[C@@H]2CC[C@@H](O)[C@H](OC)C2)CC(=O)[C@H](C)/C=C(\C)[C@@H](O)[C@@H](OC)C(=O)[C@H](C)C[C@H](C)/C=C/C=C/C=C/1C [Rapamycin (Sirolimus)] | 0.84
19 | C[S+]([O-])c1ccc(-c2nc(-c3ccc(F)cc3)c(-c3ccncc3)[nH]2)cc1 (centres undefined) | 1.12
20 | CO[C@H]1CC[C@H](N2C(=O)CNc3ncc(-c4ccc(C(C)(C)O)nc4)nc32)CC1 | 0.48
21 | O=C(Nc1ccccc1C(=O)NC1CCCCNC1=O)c1cc2ccccc2s1 (centres undefined) | 0.18
22 | CCN1CCN(Cc2ccc(-c3cc4c(N[C@H](C)c5ccccc5)ncnc4[nH]3)cc2)CC1 | 0.5
23 | Cc1cnc(NC(=O)Nc2cc(Br)c(C)cc2OC[C@@H]2CNCCO2)cn1 | 0.24
24 | Cc1ccc(NC(=O)c2ccc(CN3CCN(C)CC3)cc2)cc1Nc1nccc(-c2cccnc2)n1 [Imatinib Mesylate (STI571)] | 0.49
25 | NC(=O)c1ccc(N(C(N)=O)c2c(F)cccc2F)nc1-c1ccc(F)cc1F | 0.22
26 | Cc1nc(-c2cn3c(n2)-c2ccc(-c4cnn(C(C)(C)C(N)=O)c4)cc2OCC3)n(C(C)C)n1 [Taselisib (GDC 0032)] | 0.36
27 | COc1cc(N2CCC(N(C)C)CC2)ccc1Nc1ncc(Cl)c(Nc2ccccc2P(C)(C)=O)n1 | 0.32
28 | COc1cc2c(Nc3ccc(NC(=O)c4ccccc4)cc3)ncnc2cc1OCCCN1CCOCC1 | 0.4
29 | CNC(=O)c1cc(Oc2ccc(NC(=O)Nc3cc(C(C)(C)C)nn3-c3ccc4ncccc4c3)c(F)c2)ccn1 [Rebastinib (DCC-2036)] | 0.62
30 | CC(C)(CO)n1cc(C(=O)c2cncc(NC(=O)Cc3ccc(Cl)cn3)c2)c2cnc(N)nc21 | 0.18
31 | CS(=O)(=O)N1CCN(Cc2cc3nc(-c4cccc5[nH]ncc45)nc(N4CCOCC4)c3s2)CC1 [Pictilisib (GDC-0941)] | 0.46
32 | C[C@@H]1COC(Nc2ccc3ncnc(Nc4ccc(OCc5nccs5)c(Cl)c4)c3c2)=N1 [Varlitinib] | 0.53
33 | COc1cc(Nc2ncc(F)c(Nc3ccc4c(n3)NC(=O)C(C)(C)O4)n2)cc(OC)c1OC | 0.37
34 | CC(C)n1nc(-c2ccc3oc(N)nc3c2)c2c(N)ncnc21 | 0.24
